{"source": "PubChem BioAssay AID2561", "about": "(National Center for Advancing Translational Sciences (NCATS), 2010)", "note": "Inconclusive results are not listed. Calls of active or inactive are those of the source. Calls come from the whole dose curve; as a rule, active = well fitted inhibition curve with a large enough effect; inconclusive = small, poorly fitted or top-dose-only effect, or effect the other way; inactive = flat fitted curve, though single readings scatter. Potency is the fitted concentration of half-maximal effect.", "data": [{"target": "Pyruvate kinase (Leishmania mexicana) (UniProt Q27686)", "sequence (Q27686 whole entry, looked up)": "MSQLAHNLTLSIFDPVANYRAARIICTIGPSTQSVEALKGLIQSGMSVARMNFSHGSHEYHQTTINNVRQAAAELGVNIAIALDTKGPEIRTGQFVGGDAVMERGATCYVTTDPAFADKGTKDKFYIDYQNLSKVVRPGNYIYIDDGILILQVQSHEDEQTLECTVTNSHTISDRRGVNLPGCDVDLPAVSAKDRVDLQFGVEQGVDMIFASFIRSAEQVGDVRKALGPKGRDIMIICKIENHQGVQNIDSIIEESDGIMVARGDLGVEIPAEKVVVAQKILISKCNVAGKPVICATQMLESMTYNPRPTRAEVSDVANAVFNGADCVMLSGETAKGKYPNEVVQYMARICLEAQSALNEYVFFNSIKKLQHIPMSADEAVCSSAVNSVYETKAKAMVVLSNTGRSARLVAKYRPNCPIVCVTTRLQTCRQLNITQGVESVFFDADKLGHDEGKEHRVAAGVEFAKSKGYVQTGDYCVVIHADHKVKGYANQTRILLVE", "test": "Confirmation Assay for Inhibitors of Leishmania Mexicana Pyruvate Kinase (LmPK): for Probe SAR;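 for activity change, negative = inhibition: plate controls were uninhibited enzyme for no effect and no enzyme wells for full effect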", "settings": "purified LmPK, ATP generation, Kinase-Glo luminescence; series mostly up to 57.5 µM; activity change, negative = inhibition: at the top concentration", "method_in_brief": "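Coupled luminescent assay: ATP produced by LmPK (0.1 nM) from ADP (0.1 mM, ~10-fold below Km) and PEP (0.5 mM, at Km) after 1 h RT, detected with Kinase-Glo. Data scaled between no-enzyme and uninhibited controls.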", "values": [{"compound": "O=C1CCc2cc(S(=O)(=O)Nc3ccc(F)cc3)ccc2N1", "activity change, negative = inhibition": "5.68% (inactive)"}, {"compound": "COc1ccc(NS(=O)(=O)c2ccc3c(c2)CCC(=O)N3)cc1", "activity change, negative = inhibition": "8.64% (inactive)"}, {"compound": "O=S1(=O)N=C(Oc2ccc(Br)cc2)c2ccccc21", "Potency": "2.91 µM (active)"}, {"compound": "Cc1ccccc1N(C)C1=N[S+](=O)([O-])c2ccccc21", "activity change, negative = inhibition": "2.85% (inactive)"}, {"compound": "Cc1ccc2nc(-c3ccc(C)o3)c(Nc3ccc4c(c3)OCO4)n2c1", "activity change, negative = inhibition": "-10.7% (inactive)"}, {"compound": "Cc1ccc(NS(=O)(=O)c2ccc(N3CCCC3=O)cc2)cc1C", "activity change, negative = inhibition": "4.2% (inactive)"}, {"compound": "Cc1ccc(C)c(SC2=NS(=O)(=O)c3ccccc32)c1", "Potency": "4.11 µM (active)"}, {"compound": "O=C1CCc2cc(S(=O)(=O)Nc3cccc(F)c3)ccc2N1", "activity change, negative = inhibition": "10.2% (inactive)"}, {"compound": "CC(C)c1ccccc1SC1=NS(=O)(=O)c2ccccc21", "Potency": "1.83 µM (active)"}, {"compound": "O=S1(=O)N=C(Oc2cccc3ccccc23)c2ccccc21", "Potency": "4.11 µM (active)"}, {"compound": "COC(=O)c1ccc2c(c1)S(=O)(=O)N=C2Sc1cc(C)ccc1C", "Potency": "8.19 µM (active)"}, {"compound": "COc1cc(N2C(=O)c3ccccc3C2=O)c2ncccc2c1", "activity change, negative = inhibition": "14% (inactive)"}, {"compound": "Cc1ccc(NS(=O)(=O)c2cccc(Cl)c2)cc1C", "activity change, negative = inhibition": "14.4% (inactive)"}, {"compound": "O=C1c2ccccc2C(=O)N1c1ccccn1", "activity change, negative = inhibition": "23.6% (inactive)"}, {"compound": "Cc1ccc(Nc2c(-c3ccc(C)o3)nc3ccccn23)cc1", "activity change, negative = inhibition": "16.8% (inactive)"}, {"compound": "O=C1c2ccccc2C(=O)N1Cc1cccnc1", "activity change, negative = inhibition": "-2.71% (inactive)"}, {"compound": "Cc1ccc2nc(-c3ccc(C)o3)c(Nc3ccc(F)cc3)n2c1", "activity change, negative = inhibition": "-21.2% (inactive)"}, {"compound": "CC(=O)Nc1cccc(OC2=NS(=O)(=O)c3ccccc32)c1", "Potency": "2.06 µM (active)"}, {"compound": "Cc1ccc(NS(=O)(=O)c2cc3c(cc2N(C)C)NC(=O)CC3)cc1C", "activity change, negative = inhibition": "5.95% (inactive)"}, {"compound": "Cc1cc(N2C(=O)c3ccccc3C2=O)n[nH]1", "activity change, negative = inhibition": "10.3% (inactive)"}, {"compound": "Cc1ccc(NS(=O)(=O)c2ccc3c(ccn3C)c2)cc1C", "activity change, negative = inhibition": "-11% (inactive)"}, {"compound": "Cc1ccc(NS(=O)(=O)c2ccc3c(c2)CCC(=O)N3)cc1", "activity change, negative = inhibition": "12.6% (inactive)"}, {"compound": "O=C1c2ccccc2C(=O)N1c1ccc2ncccc2c1", "activity change, negative = inhibition": "6.91% (inactive)"}, {"compound": "O=C(O)c1ccccc1OC1=NS(=O)(=O)c2ccccc21", "Potency": "1.63 µM (active)"}, {"compound": "O=C1CCc2cc(S(=O)(=O)Nc3ccncc3)ccc2N1", "activity change, negative = inhibition": "-1.99% (inactive)"}, {"compound": "N#Cc1cccc(OC2=NS(=O)(=O)c3ccccc32)c1", "Potency": "4.61 µM (active)"}, {"compound": "O=C1NS(=O)(=O)c2cscc21", "activity change, negative = inhibition": "2.97% (inactive)"}, {"compound": "Cc1ccc(NS(=O)(=O)c2cc3c(cc2Br)NC(=O)CO3)cc1C", "activity change, negative = inhibition": "8.27% (inactive)"}, {"compound": "CCOc1ccc2[nH]c(C3C(=O)c4ccccc4C3=O)cc(=O)c2c1", "activity change, negative = inhibition": "-13.9% (inactive)"}, {"compound": "Cc1ccc(NS(=O)(=O)c2ccc3c(c2)oc(=O)n3C)cc1C", "activity change, negative = inhibition": "8.92% (inactive)"}]}]}
